Data as given in PubChem BioAssay AID651642 (Sanford-Burnham Center for Chemical Genomics, 2012).
Active and inactive are the calls of the source.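 How the source made its calls: active means average half-effect concentration of 10 µM or less in every one of the four cell panels; inactive means the rest.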

Test system: H9c2
Assay: cardiomyocyte survival under oxidative or metabolic stress – cell-based, panel, H9c2 and HL-1, H2O2, 2-deoxyglucose, ATP luminescence, SAR follow-up (AID 651642)
Details: H9c2/HL-1 cardiomyocyte 2-deoxyglucose damage, mean of runs, with 2-deoxyglucose

Row | Compound | outcome
1 | COc1ccc2c(c1OC)C(=O)N1c3ccccc3C(=O)N(Cc3cccc(Br)c3)C21 (configuration not stated) | inactive
2 | CCNC(=O)c1cccc(NC(=O)c2cc(-c3cc(OC)c(OC)c(OC)c3)nc3ccccc23)c1 | inactive
3 | COc1ccc(NC(=O)CNC(=O)c2cc(-c3cc(OC)c(OC)c(OC)c3)nc3ccccc23)cc1 | inactive
4 | COc1cc(-c2cc(C(=O)Nc3cccc(C(C)=O)c3)c3cc(Br)ccc3n2)cc(OC)c1OC | inactive
5 | COc1cc(-c2cc(C(=O)Nc3cccc(C(=O)Nc4ccccc4)c3)c3ccccc3n2)cc(OC)c1OC | active
6 | COc1cc(-c2cc(C(=O)Nc3cccc(C(C)=O)c3)c3cc(C)ccc3n2)cc(OC)c1OC | inactive
7 | COc1ccc2c(c1OC)C(=O)N1c3ccccc3C(=O)N(Cc3ccc(C)cc3C)C21 (configuration not stated) | inactive
8 | COc1cc(-c2cc(C(=O)Nc3cccc(C(=O)NC4CC4)c3)c3ccccc3n2)cc(OC)c1OC | inactive
9 | COc1ccc2c(c1OC)C(=O)N1c3ccccc3C(=O)N(Cc3ccccc3Cl)C21 (configuration not stated) | inactive
10 | COc1ccc2c(c1OC)C(=O)N1c3ccccc3C(=O)N(Cc3cccc(C)c3)C21 (configuration not stated) | inactive
11 | CCOC(=O)c1cccc(NC(=O)c2cc(-c3cc(OC)c(OC)c(OC)c3)nc3ccccc23)c1 | inactive
12 | COc1cccc(CNC(=O)CNC(=O)c2cc(-c3cc(OC)c(OC)c(OC)c3)nc3ccccc23)c1 | inactive
13 | COc1cc(-c2cc(C(=O)Nc3cccc(C(C)=O)c3)c3ccc(Cl)cc3n2)cc(OC)c1OC | inactive
14 | COc1ccc2c(c1OC)C(=O)N1c3ccccc3C(=O)N(Cc3ccc(F)cc3)C21 (configuration not stated) | inactive
15 | COc1ccc2c(c1OC)C(=O)N1c3ccccc3C(=O)N(Cc3ccccc3)C21 (configuration not stated) | inactive
16 | COc1ccc2c(c1OC)C(=O)N1c3ccccc3C(=O)N(Cc3cccc(Cl)c3Cl)C21 (configuration not stated) | active

Row | Compound | outcome
17 | COc1ccc2nc(-c3cc(OC)c(OC)c(OC)c3)cc(C(=O)Nc3cccc(C(C)=O)c3)c2c1 | inactive
18 | COc1cc(-c2cc(C(=O)Nc3cccc(C(=O)N(C)C)c3)c3ccccc3n2)cc(OC)c1OC | inactive
19 | CCOC(=O)c1ccccc1NC(=O)c1cc(-c2cc(OC)c(OC)c(OC)c2)nc2ccccc12 | inactive
20 | COc1cc(-c2cc(C(=O)Nc3cccc(C(=O)O)c3)c3ccccc3n2)cc(OC)c1OC | inactive
21 | COc1cc(-c2cc(C(=O)NCC(=O)Nc3cccc(C(C)=O)c3)c3cc(F)ccc3n2)cc(OC)c1OC | active
22 | COc1cc(-c2cc(C(=O)Nc3cccc(C(N)=O)c3)c3ccccc3n2)cc(OC)c1OC | inactive
23 | COc1cc(-c2cc(C(=O)NCC(=O)Nc3ccc(C(C)=O)cc3)c3cc(F)ccc3n2)cc(OC)c1OC | inactive
24 | CCOC(=O)c1cccc(NC(=O)c2cc(-c3cc(OC)c(OC)c(OC)c3)nc3ccc(OC)cc23)c1 | inactive
25 | COc1cc(-c2cc(C(=O)NCC(=O)O)c3ccccc3n2)cc(OC)c1OC | inactive
26 | COc1ccc2c(c1OC)C(=O)N1c3ccccc3C(=O)N(Cc3ccccc3F)C21 (configuration not stated) | inactive
27 | CCOC(=O)c1cccc(NC(=O)c2cc(-c3cc(OC)c(OC)c(OC)c3)nc3ccc(F)cc23)c1 | inactive
28 | COc1ccc2c(c1OC)C(=O)N1c3ccccc3C(=O)N(Cc3c(Cl)cccc3Cl)C21 (configuration not stated) | inactive
29 | COc1ccc2c(c1OC)C(=O)N1c3ccccc3C(=O)N(Cc3cccc(F)c3)C21 (configuration not stated) | inactive
30 | CCOC(=O)c1cccc(NC(=O)c2cc(-c3cc(OC)c(OC)c(OC)c3)nc3ccc(C)cc23)c1 | inactive
31 | COc1cc(-c2cc(C(=O)NCC(=O)Nc3ccc(C(C)=O)cc3)c3cc(C)ccc3n2)cc(OC)c1OC | active
32 | COc1cc(-c2cc(C(=O)NCC(=O)Nc3cccc(C(C)=O)c3)c3cc(Br)ccc3n2)cc(OC)c1OC | active
